# Results published in PubChem BioAssay AID1835 (Johns Hopkins Ion Channel Center, 2009).
# Screen size: about 2,400 compounds; about 750 (31%) were called active. Some of the results follow. A number with no mark means an inactive call.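 The calls were made as follows: active = median signal gain over dofetilide-blocked control wells reaching their mean plus 3 SD, so readout 1 at least 0; inactive = the rest.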
# Target: Voltage-gated inwardly rectifying potassium channel KCNH2 (Homo sapiens) (UniProt Q12809)
# Assay: modulators restoring hERG flux under dofetilide – cell-based, thallium flux, duplicate retest, dofetilide IC70, confirmation (AID 1835)
# Conditions: hERG cell line, FluxOR thallium flux, dofetilide-blocked; at 10 µM; stronger effect = higher value
# Voltage-gated inwardly rectifying potassium channel KCNH2 (Homo sapiens), sequence (Q12809 whole entry, looked up): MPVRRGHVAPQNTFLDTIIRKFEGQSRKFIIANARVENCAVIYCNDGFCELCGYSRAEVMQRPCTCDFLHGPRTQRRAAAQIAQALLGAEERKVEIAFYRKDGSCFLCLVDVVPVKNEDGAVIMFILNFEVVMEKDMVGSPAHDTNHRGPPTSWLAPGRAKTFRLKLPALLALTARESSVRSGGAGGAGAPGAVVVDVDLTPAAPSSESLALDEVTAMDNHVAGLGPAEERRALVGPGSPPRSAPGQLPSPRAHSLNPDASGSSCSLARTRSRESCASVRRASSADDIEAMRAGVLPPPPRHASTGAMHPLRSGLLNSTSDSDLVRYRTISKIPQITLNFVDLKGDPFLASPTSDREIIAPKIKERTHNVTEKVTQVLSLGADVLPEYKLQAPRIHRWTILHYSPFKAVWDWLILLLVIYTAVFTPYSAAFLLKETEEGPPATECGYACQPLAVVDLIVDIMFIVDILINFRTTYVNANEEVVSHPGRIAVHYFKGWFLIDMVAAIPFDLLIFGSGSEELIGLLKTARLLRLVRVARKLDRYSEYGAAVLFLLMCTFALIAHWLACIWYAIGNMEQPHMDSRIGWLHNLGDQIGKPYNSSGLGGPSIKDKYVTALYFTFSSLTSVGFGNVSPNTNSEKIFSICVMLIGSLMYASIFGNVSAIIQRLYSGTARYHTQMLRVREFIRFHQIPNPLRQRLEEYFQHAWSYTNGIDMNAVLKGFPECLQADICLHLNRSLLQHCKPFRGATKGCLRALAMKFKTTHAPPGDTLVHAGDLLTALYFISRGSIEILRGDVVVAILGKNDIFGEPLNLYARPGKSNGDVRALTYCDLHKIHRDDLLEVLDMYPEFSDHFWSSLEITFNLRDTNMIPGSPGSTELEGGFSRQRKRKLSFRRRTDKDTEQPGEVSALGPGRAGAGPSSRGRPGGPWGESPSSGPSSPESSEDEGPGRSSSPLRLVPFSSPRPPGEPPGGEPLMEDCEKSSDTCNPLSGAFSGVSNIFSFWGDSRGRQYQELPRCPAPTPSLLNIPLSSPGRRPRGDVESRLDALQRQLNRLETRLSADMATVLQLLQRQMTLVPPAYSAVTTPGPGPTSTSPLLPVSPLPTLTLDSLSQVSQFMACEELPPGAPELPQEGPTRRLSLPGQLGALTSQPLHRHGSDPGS
row,SMILES,"activity increase over dofetilide control, less the hit threshold"
1,CCOC(=O)c1nnsc1NC(C)=O,-13%
2,COc1ccc(-c2c(C#N)c(SCC(=O)c3cc4ccccc4oc3=O)nc(C)c2C(=O)Nc2ccccc2)cc1,-13%
3,CC(C)Oc1ccccc1C1(c2ccccc2)NC(=O)NC1=O (configuration not stated),-16%
4,CC(C(=O)N1CCN(c2ccc([N+](=O)[O-])cc2)CC1)N1C(=O)C2CC=CCC2C1=O (configuration not stated),-9%
5,COC(=O)c1sc(NC(=S)NC(=O)c2ccccc2F)nc1C,-3%
6,Cc1nnc(SCC(=O)Nc2nccs2)n1N,-22%
7,Cc1ccc2c(c1)N(CCC(=O)NCc1cccnc1)C(=O)CO2,-17%
8,N#CCCn1cc(/C=N/NC(=O)c2ccncc2)c(-c2ccc(F)cc2)n1,-2%
9,O=C(c1cccc2c1-c1ccccc1C2)N1CCCCC1,-17%
10,COC(=O)c1c(NC(=O)C(C)(C)C)csc1C,-11%
11,O=C(Nc1c[nH]c(=O)[nH]c1=O)c1ccc2c(c1)C(=O)N(c1cccc([N+](=O)[O-])c1)C2=O,-10%
12,CC1Cc2cc(S(=O)(=O)NCc3ccccc3)ccc2N1C(=O)C1CCC1 (configuration not stated),-22%
13,CCCN(CCC)C(=S)NC(=O)c1ccc(Cl)cc1Cl,60% (active)
14,O=C(CSc1nnc(NC(=O)c2ccc(S(=O)(=O)N3CCOCC3)cc2)s1)Nc1ccccc1C(F)(F)F,-13%
15,CC(=O)OCC1O[C@@H](O[C@@H]2C[C@H]3C(C)(C)[C@H](OC(C)=O)CC[C@]3(C)[C@H]3CC[C@]45C[C@]4(CC[C@H]5[C@@H](C)C[C@@H](O)[C@H](O)C(C)(C)O)[C@@]32C)[C@H](O)[C@@H](O)[C@@H]1O (some centres not stated),12% (active)
16,Cc1nnc(NC(=O)C2CCCN(S(=O)(=O)c3ccccc3C(F)(F)F)C2)s1 (configuration not stated),4% (active)
17,COc1cc(/C=N/Nc2nc(N3CCCC3)nc(N3CCCC3)n2)ccc1OCc1ccccc1F,-34%
18,CC/C(=N\NC(=S)Nc1cccc(C)c1)c1ccccc1,-1%
19,COc1ccccc1-n1cnc2cc(NS(=O)(=O)c3ccc(Br)cc3)ccc21,-24%
20,C/C(=N\Nc1nc2ccccc2s1)c1cccs1,-8%
21,CCOc1ccc(N(CC)C(=O)COc2cc(=O)n(C)c3ccccc23)cc1,1% (active)

row,SMILES,"activity increase over dofetilide control, less the hit threshold"
1,COc1cccc(CN(C)CC2CCCN(CCc3ccc(Cl)cc3)C2)c1OC (configuration not stated),-31%
2,O=C(O)COc1ccc(NC(=O)c2ccc3c(c2)C(=O)N(C2CCCCC2)C3=O)cc1,4% (active)
3,O=C1c2ccccc2C(=O)N1Cc1nc2ccccc2c(=O)n1CCCn1ccnc1,-25%
4,Cc1cc(C(=O)N/N=C/c2ccc(O)c([N+](=O)[O-])c2)n[nH]1,-13%
5,COc1ccc(-c2nn(-c3ccccc3)cc2C(=O)Nc2cccc(C(=O)O)c2)cc1[N+](=O)[O-],-27%
6,O=C(Cc1cccs1)Nn1c(Cc2cccs2)nc2ccccc2c1=O,-7%
7,CCSc1nnc(NC(=O)CC(C)C)s1,3% (active)
8,COc1ccccc1-n1cnc2sc(C)c(C)c2c1=O,-6%
9,O=c1c2cc(Br)ccc2nc(-c2cccc(Cl)c2)n1O,102% (active)
10,COc1ccc(N2C(=O)CCC(C(=O)O)C2c2ccc(F)cc2)cc1 (configuration not stated),-5%
11,O=[N+]([O-])C1=CC=C2C(=NC3(CCCCC3)N2O)C1=NC1CCCCC1,-15%
12,O=C(NC(=S)Nc1nc(-c2ccccc2)cs1)c1ccco1,1% (active)
13,CC(C)C(=O)Nc1c(-c2ccccc2F)c(=O)c2ccccc2n1C,-6%
14,Cc1onc(-c2ccccc2)c1C(=O)NC(=S)Nc1sc2c(c1C#N)CCC(C)C2 (configuration not stated),24% (active)
15,C=Cc1ccc(Cn2c(=O)n(CCCOC)c(=O)c3sccc32)cc1,-14%
16,Cc1ccc2nc(SCC(=O)N3CCCCCC3)nc(=O)n2c1,-20%
17,Cc1cc(NC(=O)CSc2nnc(Nc3ccccc3)s2)no1,-11%
18,CCSC(=S)c1c(C)[nH]n(-c2ccccc2)c1=O,-19%
19,NC(=O)Cn1nnc(-c2ccc(CN3CCCCC3)cc2)n1,-23%
20,COc1ccc(CCn2c(S)nc3ccccc3c2=O)cc1,6% (active)
21,Cc1cccc(NC(=S)NNC(=O)c2csc3c2CCC(C)C3)c1 (configuration not stated),-3%

row,SMILES,"activity increase over dofetilide control, less the hit threshold"
1,N#C/C(=C\c1ccc(-c2ccccc2Cl)o1)C(=O)Nc1nc2ccccc2s1,-6%
2,CC(=O)c1sc(-c2ccc(F)cc2)cc1NS(=O)(=O)c1ccc(C)cc1,-14%
3,Clc1cccc(-c2ccc(C=Nc3ccc(N4CCOCC4)cc3)o2)c1Cl,-12%
4,Nc1ccc2oc(-c3ccccc3Cl)cc(=O)c2c1O,-3%
5,Cc1nc2ccccc2n1-c1ccccc1,3% (active)
6,COc1ccc(NC(=O)c2onc(C)c2Cl)cc1,-10%
7,OC(CCN1CCOCC1)c1ccccc1 (configuration not stated),-20%
8,O=C(C1CC(=O)N(c2ccc3c(c2)OCCO3)C1)N1CCCC(C(F)(F)F)C1 (configuration not stated),-15%
9,CCC(C)c1ccccc1NC(=S)NC(=O)c1ccco1 (configuration not stated),69% (active)
10,C=CCn1c(=S)[nH]c2cc(-c3ccccc3)sc2c1=O,6% (active)
11,Cc1cc(C)c(S(=O)(=O)Nc2cccc(-n3cnnn3)c2)c(C)c1,-14%
12,Fc1ccc2c(c1)C(c1ccncc1)=NNC(c1cccnc1)=N2,-13%
13,Cc1ccc(C)c(NC(=S)NNC(=O)c2csc3c2CCC(C)C3)c1 (configuration not stated),9% (active)
14,CN(C)NC(=O)C(NC(=O)c1ccc(N)cc1)C12CC3CC(CC(C3)C1)C2 (configuration not stated),-10%
15,O=C(NC(=S)N(CCCCO)C1CCCCC1)c1sc2ccccc2c1Cl,29% (active)
16,Cc1ccc(-c2cc(-c3n[nH]c(=S)o3)c3ccccc3n2)cc1,37% (active)
17,CCOc1ccc2nc(N3C(=O)/C(=C/c4ccc(Cl)cc4)NC3=S)sc2c1,22% (active)
18,C=CCNC(=S)Nc1nc2c(cc1C(=O)OCC)CCCC2,-4%
19,O=[N+]([O-])c1cccc(NC(=S)Nc2nc(-c3ccccc3Cl)cs2)c1,-7%
20,Cc1nn(Cc2ccccc2)c2c1C(c1cccnc1)C(C#N)=C(N)O2 (configuration not stated),-6%
